# Assay results from the supplement of paper PMC9694430.
# Structures can show the parent of a compound that is named as a salt.
# Test system: LOC_OS01G70970-cb002
# Experiment: thermal shift delta Tm vs DMSO control; higher = stronger stabilization (binding)
# Settings: 12.5 µM; protein concentration 2 µM
# Procedure, shortened: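 Thermal shift values come from differential scanning fluorimetry on purified rice kinase domains made in E. coli, with melting temperatures obtained from Boltzmann fits. Samples of 19.5 μl held 2 μM kinase, 100 mM potassium phosphate pH 7.5, 150 mM NaCl, 10% glycerol, 5 × SYPRO Orange and compound in DMSO, and were heated from 25°C to 95°C at 0.05°C/s. Each shift is a triplicate mean relative to the DMSO-only protein sample.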
# 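Further: purified Escherichia coli-expressed rice kinase domain construct.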
row,SMILES,thermal shift delta Tm [°C]
1,COc1cc2ncnc(Oc3ccc(CC(=O)Nc4cnn(C(C)C)c4)cc3)c2cc1OC,0.47
2,CN1C(=O)[C@@H](NC(=O)c2n[nH]c(Cc3ccccc3)n2)COc2ccccc21,0.41
3,N[C@@H]1CCCN(c2c(/C=C3\SC(=O)NC3=O)cccc2-c2ccccc2)C1,0.19
4,Cc1cc(C(C)Nc2ccccc2)c2nc(N3CCOCC3)cc(=O)n2c1 (centres undefined),0.34
5,CC#CC(=O)N1CC[C@@H](n2c(=O)n(-c3ccc(Oc4ccccc4)cc3)c3c(N)ncnc32)C1 [ONO-4059 (GS-4059) hydrochloride],0.11
6,COc1cc(OC)c(C=C2C(=O)Nc3ccccc32)c(OC)c1,0.32
7,O=C(Nc1cnn2ccc(N3CCC[C@@H]3c3cc(F)ccc3F)nc12)N1CC[C@H](O)C1 [Larotrectinib (LOXO-101) sulfate],0.22
8,C[C@H](NC(=O)/C(C#N)=C/c1cccc(Br)n1)c1ccccc1,-1.46
9,Nc1nccc(Oc2ccc3c(C(=O)Nc4cccc(C(F)(F)F)c4)cccc3c2)n1,0.71
10,Oc1cccc(-c2nc(N3CCOCC3)c3oc4ncccc4c3n2)c1,0.33
11,O=C(c1ccc(Nc2nccc(-c3cc4ccccc4s3)n2)cc1)N1CCC(N2CCCC2)CC1 [IKK-16 (IKK Inhibitor VII)],2.66
12,Cc1cc(C(=O)NOCCO)c(Nc2ccc(I)cc2F)n(C)c1=O,0.23
13,c1nc2c(NC3CCCCC3)nc(Nc3ccc(N4CCOCC4)cc3)nc2[nH]1 [Reversine],7.39
14,CC#CC(=O)N1CCC[C@H]1c1nc(-c2ccc(C(=O)Nc3ccccn3)cc2)c2c(N)nccn12 [Acalabrutinib (ACP-196)],0.4
